Measured values: PubChem BioAssay (NCI)
About 83,000 compounds went through this panel and 20% of them were active in at least one assay; those are over-represented in the sample as a whole.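 Values shown are percent growth following 48 h exposure of cells in 96-well plates to a single concentration of compound; below 10 was considered active.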 A number with no mark means an inactive call. Calls of active or inactive are those of the source.

Tests used:
Assay in all cases: NCI-60 one-dose screen, 48 h (100 = growth as untreated, 0 = no growth, -100 = all killed)
Conditions in all cases: 10 µM
HCT-15 colon = system: HCT-15 colon
HT29 colon = system: HT29 colon
SNB-75 CNS = system: SNB-75 CNS
SNB-19 CNS = system: SNB-19 CNS
U251 CNS = system: U251 CNS
PC-3 prostate = system: PC-3 prostate
SK-MEL-5 melanoma = system: SK-MEL-5 melanoma
UACC-62 melanoma = system: UACC-62 melanoma
LOX IMVI melanoma = system: LOX IMVI melanoma
SK-MEL-28 melanoma = system: SK-MEL-28 melanoma
SK-MEL-2 melanoma = system: SK-MEL-2 melanoma
SN12C renal = system: SN12C renal
UO-31 renal = system: UO-31 renal
TK-10 renal = system: TK-10 renal
ACHN renal = system: ACHN renal
A498 renal = system: A498 renal
CCRF-CEM leukemia = system: CCRF-CEM leukemia
MOLT-4 leukemia = system: MOLT-4 leukemia
EKVX NSCLC = system: EKVX NSCLC
CAKI-1 renal = system: CAKI-1 renal

Structure (SMILES) | growth (HCT-15 colon) | growth (HT29 colon) | growth (SNB-75 CNS) | growth (SNB-19 CNS) | growth (U251 CNS) | growth (PC-3 prostate) | growth (SK-MEL-5 melanoma) | growth (UACC-62 melanoma) | growth (LOX IMVI melanoma) | growth (SK-MEL-28 melanoma) | growth (SK-MEL-2 melanoma) | growth (SN12C renal) | growth (UO-31 renal) | growth (TK-10 renal) | growth (ACHN renal) | growth (A498 renal) | growth (CCRF-CEM leukemia) | growth (MOLT-4 leukemia) | growth (EKVX NSCLC) | growth (CAKI-1 renal)
C#CC(C)(O)[C@@H]1C[C@H](CC(=O)O)C1(C)C (stereo not given in full) | 104% | 109% | 96% | 98.6% | 109% | 105% | 115% | 100% | 98.1% | 113% | 108% | 108% | 87.1% | 114% | 110% | 110% | 137% | 114% | – | –
Cc1nc2n(c(=O)c1CCN1CCC(c3noc4cc(F)ccc34)CC1)CCC[C@@H]2O | 93.8% | 95.2% | 87.1% | 102% | 93.7% | 91.3% | 100% | 98.2% | 97.4% | 97.9% | – | 101% | 80% | 109% | 95.9% | 80.5% | -3.98% (active) | 96.9% | 92.8% | 102%
CN1CCN(c2cc3c(cc2F)c(=O)c(C(=O)O)cn3-c2ccc(F)cc2)CC1 | 99.2% | 91.2% | 55.2% | 98.2% | 106% | 90.4% | 95.5% | 90.2% | 84.7% | 105% | – | 97.3% | 68.7% | 103% | 95.1% | 86.8% | 102% | 84.2% | 108% | 94.7%
C[C@@H](O)[C@H]1C(=O)N2C(C(=O)O)=C(SC3CN[C@H](C(=O)N(C)C)C3)[C@H](C)[C@H]12 (stereo not given in full) | 104% | 103% | 94.1% | 119% | 99.3% | 92.4% | 102% | 99.4% | 96.4% | 109% | – | 99.5% | 78.7% | 106% | 96.9% | 88.8% | -40.1% (active) | – | 104% | 95.2%
Cc1ccc(/C=C/C(=O)C(=O)/C=C/c2ccc(C)cc2)cc1 | 95.5% | 91.4% | 90.4% | 103% | 93% | 92.2% | 106% | 96.7% | 89.3% | 108% | 105% | 105% | 89.7% | 92% | – | – | – | 91.8% | – | 94.8%
